{"source": "PubChem BioAssay AID651551", "about": "(Sanford-Burnham Center for Chemical Genomics, 2012)"}
{"target": "PEG-3 (UniProt Q6IN02)", "assay": "GAPDH versus PEG-3 reporter suppression – cell-based, luminescence, counter-screen for PEG-3 promoter inhibitor project, SAR follow-up (AID 651551)", "details": "HeLa PEG-Prom / GAPDH luciferase reporter, 6 or 24 h, run 2, 6 h; at 99 µM (top of the series)", "units": {"inhibition % (higher = more inhibition)": "%"}}
{"smiles": "Cc1nc(NC(=O)c2ccccc2)sc1-c1csc(Nc2cccc(Cl)c2C)n1", "inhibition % (higher = more inhibition)": 32.8}
{"smiles": "COc1ccc(-n2nc(C(=O)NCC(=O)Nc3cc(OC)c(OC)c(OC)c3)c3ccccc3c2=O)cc1OC", "inhibition % (higher = more inhibition)": 9.37}
{"smiles": "CCn1cc(C(=O)NCc2ccco2)c(=O)c2cc(S(=O)(=O)N3CCCC3)ccc21", "inhibition % (higher = more inhibition)": -0.291}
{"smiles": "CCCn1nc(C(=O)Nc2nc3ccccc3s2)c2ccccc2c1=O", "inhibition % (higher = more inhibition)": 21.8}
{"smiles": "Cc1nc(NC(=O)c2ccccc2)sc1-c1csc(Nc2ccccc2)n1", "inhibition % (higher = more inhibition)": 5.23}
{"smiles": "CCCn1nc(C(=O)Nc2nc(-c3ccccn3)cs2)c2ccccc2c1=O", "inhibition % (higher = more inhibition)": 44.6}
{"smiles": "COCCCNC(=O)c1ccc(Cn2c(=O)c3ccccc3n(Cc3ccccc3C#N)c2=O)cc1", "inhibition % (higher = more inhibition)": 23.2}
{"smiles": "O=C(Nc1nc2ccccc2s1)c1nn(-c2ccccc2)c(=O)c2ccccc12", "inhibition % (higher = more inhibition)": -4.43}
{"smiles": "O=C(Nc1nc(-c2ccccc2)cs1)c1nn(-c2ccccc2)c(=O)c2ccccc12", "inhibition % (higher = more inhibition)": 3.85}
{"smiles": "COc1ccc(-n2nc(C(=O)NCC(=O)Nc3ccc(OC)c(OC)c3)c3ccccc3c2=O)cc1", "inhibition % (higher = more inhibition)": 13.5}
{"smiles": "Cc1cc(NC(=O)c2ccccc2C(F)(F)F)n(-c2nc3ccccc3[nH]2)n1", "inhibition % (higher = more inhibition)": 88.2}
{"smiles": "Cc1cc(NC(=O)c2ccccc2C)n(-c2nc3ccccc3[nH]2)n1", "inhibition % (higher = more inhibition)": 41.1}
{"smiles": "COc1ccc(-n2nc(C(=O)NCC(=O)Nc3cccc(OC)c3)c3ccccc3c2=O)cc1", "inhibition % (higher = more inhibition)": 2.47}
{"smiles": "Cc1cc(NC(=O)c2ccccc2)n(-c2nc3ccccc3[nH]2)n1", "inhibition % (higher = more inhibition)": 17.6}
{"smiles": "COc1ccccc1Nc1nc(-c2sc(NC(=O)c3ccco3)nc2C)cs1", "inhibition % (higher = more inhibition)": -0.291}
{"smiles": "CCn1nc(C(=O)Nc2nc(-c3ccccn3)cs2)c2ccccc2c1=O", "inhibition % (higher = more inhibition)": 39.9}
{"smiles": "O=C(Nc1nccs1)c1nn(-c2ccccc2)c(=O)c2ccccc12", "inhibition % (higher = more inhibition)": 28.7}
{"smiles": "COc1ccc(Cl)cc1Nc1nc(-c2sc(NC(=O)c3ccccc3)nc2C)cs1", "inhibition % (higher = more inhibition)": 42.5}
{"smiles": "Cc1cc(NC(=O)c2cccc(C)c2C)n(-c2nc3ccccc3[nH]2)n1", "inhibition % (higher = more inhibition)": 16.4}
{"smiles": "Cc1nc(NC(=O)c2ccccc2)sc1-c1csc(Nc2ccccc2Cl)n1", "inhibition % (higher = more inhibition)": 7.99}
{"smiles": "CCCn1nc(C(=O)Nc2nc(-c3ccncc3)cs2)c2ccccc2c1=O", "inhibition % (higher = more inhibition)": 7.03}
{"smiles": "Cc1cc(NC(=O)c2ccccc2)n(-c2nc3ccccc3n2C)n1", "inhibition % (higher = more inhibition)": 38.3}
{"smiles": "Cc1ccc(Cl)cc1Nc1nc(-c2sc(NC(=O)c3ccco3)nc2C)cs1", "inhibition % (higher = more inhibition)": 37}
